In PubChem BioAssay (NCATS):
Results filed as inconclusive are left out. The source made the active and inactive calls. Calls follow the shape of the dose curve; as a rule, active = well fitted inhibition curve with a large enough effect; inconclusive = small, poorly fitted or top-dose-only effect; inactive = flat fitted curve, though single readings scatter.

Legend:
CRL-7250 = normal cell line; test: Cytotoxic Profiling of Annotated Libraries Using Quantitative High-Throughput Screening (AID 1296008); settings: Five cell lines viability, CellTiter-Glo ATP luminescence, 48-72 h; max response: stronger effect = lower value; as to max response: % is scaled to controls: 0 for no effect and ±100 for the full control effect
Method in brief: (§1)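 Cytotoxicity was measured as CellTiter-Glo ATP luminescence, read after 10 min at room temperature. Compound treatment of the cells lasted 48 or 72 hr at 37 degrees Celsius in a qHTS format.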

HEK293 = test: as above; settings: Five cell lines viability, CellTiter-Glo ATP luminescence, 48-72 h; max response: stronger effect = lower value
Method in brief: as §1

HaCat [1] = test: as above; settings: Five cell lines viability, CellTiter-Glo ATP luminescence, 48-72 h; max response: stronger effect = lower value
Method in brief: as §1

KB-3-1 = test: as above; settings: Five cell lines viability, CellTiter-Glo ATP luminescence, 48-72 h; max response: stronger effect = lower value
Method in brief: as §1

NIH3T3 = test: as above; settings: Five cell lines viability, CellTiter-Glo ATP luminescence, 48-72 h; max response: stronger effect = lower value
Method in brief: as §1

HACAT [2] = test: qHTS assay to identify novel small-molecules to repurpose for Merkel cell carcinoma treatment (AID 1296009); settings: MCC and control cell lines, CellTiter-Glo viability, 72 h; at 44.8 µM (top of the series) unless noted
Method in brief: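 Cell viability measured by CellTiter-Glo following 72 hr compound treatment at 37 degree celsius, with NPC and MIPE libraries tested in 8- and 11-point concentration series.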

Measured: max response
Also: nearly all actives have a fitted effect of over 60% in size.

C/C=C(\C)C(=O)OC[C@H]1O[C@@H](O[C@H]2[C@@H](O[C@H]3O[C@H](CO)[C@@H](O)[C@H](O)[C@H]3O[C@@H]3O[C@H](CO)[C@@H](O)[C@H](O)[C@H]3O)O[C@H](COC(=O)/C(C)=C/C)[C@@H](O)[C@@H]2O)[C@H](O)[C@@H](O)[C@@H]1O
inactive: CRL-7250 | HEK293 -5.43% | HaCat [1] | KB-3-1 -3.26% | NIH3T3 3.7% | HACAT [2] inactive [at 9.27 µM]

COc1cccc(CN(C(=O)CC(C)(C)C)C2CC(C(=O)N3CCNCC3)N(Cc3ccc4c(c3)OCO4)C2)c1 (stereo unspecified)
inactive: CRL-7250 -4.46% | HEK293 -17.6% | HaCat [1] | KB-3-1 | NIH3T3 | HACAT [2]

CC(C)c1ccc2c(c1)C(O)CC1C(C)(CO)CCCC21C (stereo unspecified)
inactive: CRL-7250 -14% | HEK293 -7.86% | HaCat [1] | KB-3-1 9.46% | NIH3T3 -1.6% | HACAT [2]

C[C@]12CCC[C@](C)(C(=O)O)C1[C@@H](O)[C@@H](O)C13CC(CCC12)C(CO)(O[C@@H]1O[C@H](CO)[C@@H](O)[C@H](O)[C@H]1O)C3 (stereo partly specified)
inactive: CRL-7250 4.72% | HEK293 -8.27% | HaCat [1] | KB-3-1 8.89% | NIH3T3 | HACAT [2] inactive [at 17.4 µM]

C[C@]1(O)CC[C@@H]2C(C(=O)O)=CO[C@@H](O[C@@H]3O[C@H](COC(=O)/C=C/c4ccc(O)c(O)c4)[C@@H](O)[C@H](O)[C@H]3O)[C@@H]21
inactive: CRL-7250 | HEK293 0.933% | HaCat [1] | KB-3-1 9.19% | NIH3T3 | HACAT [2] inactive [at 17.4 µM]

Cc1occc(=O)c1O[C@@H]1O[C@H](COC(=O)CC(C)(O)CC(=O)O)[C@@H](O)[C@H](O)[C@H]1O (stereo partly specified)
inactive: CRL-7250 | HEK293 -5.53% | HaCat [1] | KB-3-1 | NIH3T3 | HACAT [2] inactive [at 17.4 µM]

CC(=O)O[C@@H]1[C@H](O[C@@H]2O[C@H](CO)[C@@H](O)[C@H](O)[C@H]2O)[C@@H](O[C@@H]2O[C@@H](C)[C@H](O)[C@@H](O[C@@H]3O[C@H](CO)[C@@H](O)[C@H](O)[C@H]3O)[C@H]2O)[C@H](OC(=O)[C@]23CCC(C)(C)C[C@H]2C2=CCC4[C@@]5(C)C[C@H](O)[C@H](O[C@@H]6O[C@H](C(=O)O)[C@@H](O)[C@H](O)[C@H]6O)[C@@](C)(C(=O)O)C5CC[C@@]4(C)[C@]2(C)CC3)O[C@@H]1C (stereo partly specified)
inactive: CRL-7250 -5.6% | HEK293 -5.4% | HaCat [1] | KB-3-1 | NIH3T3 | HACAT [2] inactive [at 9.27 µM]

CC(=O)OC1C(O)/C(C)=C\C2C(OC(=O)c3ccccc3)C(C)CC2(OC(C)=O)C(OC(C)=O)C(C)/C=C/C(C)(C)C1OC(C)=O (stereo unspecified)
inactive: CRL-7250 -1.02% | HEK293 -2.9% | HaCat [1] | KB-3-1 7.33% | NIH3T3 | HACAT [2] inactive [at 17.4 µM]

CCC(C)C(C(=O)O)N1Cc2c(OCC=C(C)C)c(C)c(OC)c(C(=O)O)c2C1=O (stereo unspecified)
inactive: CRL-7250 0.564% | HEK293 -3.21% | HaCat [1] | KB-3-1 | NIH3T3 -10.1% | HACAT [2] inactive [at 17.4 µM]

COc1cnc(-n2cnc(C)n2)c2[nH]cc(C(=O)C(=O)N3CCN(C(=O)c4ccccc4)CC3)c12
inactive: CRL-7250 | HEK293 -12.9% | HaCat [1] | KB-3-1 | NIH3T3 | HACAT [2]

CC1=CC2=C(C)C(=O)[C@](C)(O)[C@H](O)C2=CO1
inactive: CRL-7250 -8.59% | HEK293 3.6% | HaCat [1] | KB-3-1 6.84% | NIH3T3 -3.34% | HACAT [2]

COc1ccc2[nH]c(S(=O)Cc3ncc(C)c(OC)c3C)nc2c1 (stereo unspecified)
inactive: CRL-7250 -15.2% | HEK293 3.04% | HaCat [1] | KB-3-1 6.01% | NIH3T3 | HACAT [2]

C=C(C(=O)O)[C@@H]1CC[C@@]2(C)CCC[C@@](C)(O)[C@@H]2C1
inactive: CRL-7250 -2.07% | HEK293 -3.93% | HaCat [1] | KB-3-1 5.56% | NIH3T3 1.2% | HACAT [2]

CC1=C2CC(=O)C(C)CC/C=C(\C)CC2OC1=O (stereo unspecified)
inactive: CRL-7250 | HEK293 -1.49% | HaCat [1] | KB-3-1 1.48% | NIH3T3 2.98% | HACAT [2]

Cc1cccc(-c2nn3c(c2-c2ccnc4ccc(C(N)=O)cc24)CCC3)n1
inactive: CRL-7250 1.85% | HEK293 3.73% | HaCat [1] | KB-3-1 | NIH3T3 -5.67% | HACAT [2]

CC1C2=CC(=O)OC2(O)CC2C1CCC1C(C)(C)CCC(O)C21C (stereo unspecified)
inactive: CRL-7250 -5.55% | HEK293 -27.5% | HaCat [1] | KB-3-1 -9.97% | NIH3T3 0.733% | HACAT [2]

CC1(C)CC[C@]2(C(=O)O[C@@H]3O[C@H](CO)[C@@H](O)[C@H](O)[C@H]3O)CC[C@]3(C)C(=CCC4[C@@]5(C)C[C@@H](O)[C@H](O)[C@@](C)(CO)C5[C@H](O)C[C@]43C)C2C1 (stereo partly specified)
inactive: CRL-7250 -10.1% | HEK293 -14.5% | HaCat [1] | KB-3-1 -2.95% | NIH3T3 | HACAT [2] inactive [at 17.4 µM]

COc1cc(C(=O)OCC2=CCC3C(C(=O)O)=COC(O[C@@H]4O[C@H](CO)[C@@H](O)[C@H](O)[C@H]4O)C23)ccc1O (stereo partly specified)
inactive: CRL-7250 -2.16% | HEK293 -8.64% | HaCat [1] | KB-3-1 | NIH3T3 | HACAT [2] inactive [at 17.4 µM]

CCC(C)/C=C(C)/C=C/C1=CC2=C(Cl)C(=O)C(C)(OC(C)=O)C(=O)C2=CN1CCCCC(N)C(=O)O (stereo unspecified)
inactive: CRL-7250 -2.74% | HEK293 3.25% | HaCat [1] | KB-3-1 | NIH3T3 3.52% | HACAT [2] inactive [at 17.4 µM]

COC(=O)[C@]1(Cc2ccc(O)c(CC=C(C)C)c2)OC(=O)C(O)=C1c1ccc(O)cc1
inactive: CRL-7250 1.22% | HEK293 3.25% | HaCat [1] | KB-3-1 | NIH3T3 0.954% | HACAT [2] inactive [at 17.4 µM]

O=C(O)/C=C/c1ccc(O[C@@H]2O[C@H](CO)[C@@H](O)[C@H](O)[C@H]2O)cc1
inactive: CRL-7250 | HEK293 -0.219% | HaCat [1] | KB-3-1 | NIH3T3 | HACAT [2]

C=CC(C)(O)CC/C=C(\C)COC1O[C@H](CO)[C@@H](O)[C@H](O)[C@H]1O (stereo partly specified)
inactive: CRL-7250 -13.2% | HEK293 0.0631% | HaCat [1] | KB-3-1 1.01% | NIH3T3 3.77% | HACAT [2]

Cc1cc(-c2nncc3c(C(C)(C)C)c(OCc4ncnn4C)nn23)no1
inactive: CRL-7250 | HEK293 -4.36% | HaCat [1] | KB-3-1 6.49% | NIH3T3 1.34% | HACAT [2]

C/C=C/C=C/C=C/C(=O)OC1C=C2C(O)OC(=O)[C@]2(O)[C@@]2(C)CCCC(C)(C)[C@H]12 (stereo partly specified)
inactive: CRL-7250 -0.551% | HEK293 4.05% | HaCat [1] | KB-3-1 4.24% | NIH3T3 3.08% | HACAT [2] inactive [at 17.4 µM]

COc1cncc(C#Cc2ccccn2)c1
inactive: CRL-7250 4.39% | HEK293 2.17% | HaCat [1] | KB-3-1 -1.99% | NIH3T3 -3.14% | HACAT [2]

CC1=C[C@@H]2[C@H]3[C@@H]4O[C@@](C)(CC[C@H]4O)[C@H]3CC(=O)[C@]23C(=O)N[C@@H](CC(C)C)[C@@H]3[C@@H]1C
inactive: CRL-7250 | HEK293 4.29% | HaCat [1] | KB-3-1 9.19% | NIH3T3 | HACAT [2]

OCC1OC(Oc2cc(O)cc(/C=C/c3ccc(OC4OC(CO)C(O)C(O)C4O)cc3O)c2)C(O)C(O)C1O (stereo unspecified)
inactive: CRL-7250 | HEK293 3.22% | HaCat [1] | KB-3-1 5.55% | NIH3T3 0.921% | HACAT [2] inactive [at 17.4 µM]

NCCCCN(Cc1nc2ccccc2[nH]1)[C@H]1CCCc2cccnc21
inactive: CRL-7250 -5.02% | HEK293 -0.584% | HaCat [1] | KB-3-1 1.94% | NIH3T3 | HACAT [2] inactive [at 17.4 µM]

C[C@@H]1O[C@@H](OC[C@H]2O[C@@H](OCc3ccccc3)[C@H](O)[C@@H](O)[C@@H]2O)[C@H](O)[C@H](O)[C@H]1O
inactive: CRL-7250 | HEK293 -5.01% | HaCat [1] | KB-3-1 -7.21% | NIH3T3 0.0365% | HACAT [2] inactive [at 17.4 µM]

C/C=C(\C)C(=O)OC1CC2C(CC=C3CC(OC4CC(OC)C(OC5CC(OC)C(OC6CC(OC)C(OC7CC(OC)C(OC8CC(OC)C(OC9OC(CO)C(O)C(O)C9O)C(C)O8)C(C)O7)C(C)O6)C(C)O5)C(C)O4)CCC32C)C2(O)CCC(C(C)=O)C12C (stereo unspecified)
inactive: CRL-7250 | HEK293 -12.4% | HaCat [1] | KB-3-1 8.92% | NIH3T3 | HACAT [2] inactive [at 9.27 µM]

COC(=O)C1=COC(OC2OC(CO)C(O)C(O)C2O)C2C(COC(=O)/C=C/c3ccc(O)c(O)c3)C(O)C(O)C12 (stereo unspecified)
inactive: CRL-7250 | HEK293 0.488% | HaCat [1] | KB-3-1 | NIH3T3 2.28% | HACAT [2] inactive [at 17.4 µM]

C=C1CCC2C(C)(C)CCC[C@]2(C)[C@H]1CC/C(C)=C/C(=O)O (stereo partly specified)
inactive: CRL-7250 | HEK293 -1.43% | HaCat [1] | KB-3-1 -7.37% | NIH3T3 2.18% | HACAT [2]

CC(CC(C)O[C@@H]1O[C@H](CO)[C@@H](O)[C@H](O)[C@H]1O)OC(=O)/C=C/c1ccc(O)cc1 (stereo partly specified)
inactive: CRL-7250 2.71% | HEK293 -1.24% | HaCat [1] | KB-3-1 | NIH3T3 3.43% | HACAT [2] inactive [at 17.4 µM]

CC(C)(O)C1CCC2(C)CCCC(C)(O)C2C1 (stereo unspecified)
inactive: CRL-7250 -27.4% | HEK293 2.93% | HaCat [1] | KB-3-1 8.99% | NIH3T3 | HACAT [2]

CCC12CCCN3CCc4c(n(c5ccccc45)C(O)C1)C32 (stereo unspecified)
inactive: CRL-7250 -2.83% | HEK293 -7.92% | HaCat [1] | KB-3-1 | NIH3T3 -1.2% | HACAT [2]

CC(=O)C1CCC(=O)N1Cc1ccccc1 (stereo unspecified)
inactive: CRL-7250 | HEK293 -9.27% | HaCat [1] | KB-3-1 -4.66% | NIH3T3 3.14% | HACAT [2]
